# Reference: PubChem BioAssay (NCI)
# This is part of a sample that, as a whole, favours compounds with a hit. Of some 79,000 tested, about 15% had one in any assay. Unmarked numbers belong to inactive results. Active and inactive are the calls of the source. No stated cut-off is given here; in the data, active means growth inhibition above about 70%; inactive means the rest.
# Tests used:
# [1] = NCI Yeast Anticancer Drug Screen. Data for the rad50 strain (AID 155);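 further: 0% = growth of vehicle-only cultures of the same strain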; conditions: S. cerevisiae rad50 strain growth inhibition, active compounds read high
# Outline: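 Cells are treated with compound, grown, and their growth is then scored against vehicle-only cultures of the same repair-deficient yeast strain.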
# [2] = NCI Yeast Anticancer Drug Screen. Data for the mec2-1 strain (AID 157); conditions: S. cerevisiae mec2-1 strain, active compounds read high
# Outline: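 mec2-1 yeast strain, carrying an alteration in DNA damage repair or cell cycle control, was exposed to compounds; growth inhibition was measured relative to vehicle-treated controls.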
# [3] = NCI Yeast Anticancer Drug Screen. Data for the sgs1 mgt1 strain (AID 161);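 further: 0% = growth of cultures given vehicle only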; conditions: S. cerevisiae sgs1 mgt1 strain, active compounds read high
# Outline: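 Yeast cells carrying a defined DNA-repair defect were exposed to test compounds. Growth inhibition was measured relative to vehicle-treated controls.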
# [4] = NCI Yeast Anticancer Drug Screen. Data for the cln2 rad14 strain (AID 165);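 further: 0% = growth equal to vehicle treated cultures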; conditions: S. cerevisiae cln2 rad14 strain, active compounds read high
# Outline: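 Yeast carrying cln2 and rad14 alterations (cell cycle control and DNA damage repair) were exposed to compounds. Growth inhibition was measured against vehicle-treated controls.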
# [5] = NCI Yeast Anticancer Drug Screen. Data for the bub3 strain (AID 167); conditions: S. cerevisiae bub3 mutant strain, active compounds read high
# Outline: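 Part of a panel of yeast mutants defective in DNA damage repair or cell cycle regulation. Each strain is grown with compound, and inhibition is calculated relative to solvent-treated cultures.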
# [6] = NCI Yeast Anticancer Drug Screen. Data for the mlh1 rad18 strain (AID 175); conditions: S. cerevisiae mlh1 rad18 strain growth inhibition, active compounds read high
# Outline: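 Growth inhibition of the yeast strain was measured after compound exposure and expressed relative to vehicle-treated controls. The strain carries defined defects in DNA damage repair.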
# [7] = at 5.0 µM (retest, dose inferred, filed as 0.5)
# [8] = at 50.0 µM (retest, dose inferred, filed as 5.0)
Structure (SMILES),"growth inhibition [1, 7]","growth inhibition [1, 8]",growth inhibition ([1]; at 50.0 µM),"growth inhibition [2, 7]","growth inhibition [2, 8]",growth inhibition ([2]; at 50.0 µM),"growth inhibition [3, 7]","growth inhibition [3, 8]",growth inhibition ([3]; at 50.0 µM),"growth inhibition [4, 7]","growth inhibition [4, 8]",growth inhibition ([4]; at 50.0 µM),"growth inhibition [5, 7]","growth inhibition [5, 8]",growth inhibition ([5]; at 50.0 µM),"growth inhibition [6, 7]","growth inhibition [6, 8]",growth inhibition ([6]; at 50.0 µM)
CCc1ccccc1NC(=O)C(=O)CC(=O)c1ccc(Cl)s1,1%,1%,45.1%,-2%,-40%,2.6%,-1%,2%,6.85%,-2%,6%,26.2%,2%,1%,-9.55%,0%,5%,-0.1%
Oc1c(Br)cc(Cl)cc1Br,-4%,98% (active),93.5% (active),5%,99% (active),98% (active),4%,99% (active),86.5% (active),-11%,98% (active),90.5% (active),-6%,97% (active),96% (active),3%,96% (active),97.5% (active)
CC1C/C(=N\N(C)C)C(C#N)(C#N)C1(C#N)C#N (stereo not given),30%,99% (active),81% (active),45%,99% (active),81.1% (active),26%,97% (active),66.5%,27%,79% (active),37.8%,47%,99% (active),62.2%,59%,99% (active),92% (active)
Cc1nn(C(=S)S)c(C)c1N=Nc1ccc(Br)cc1,14%,97% (active),99.4% (active),0%,99% (active),99.6% (active),8%,99% (active),99.2% (active),-7%,98% (active),99.4% (active),-2%,98% (active),82.2% (active),0%,99% (active),99.2% (active)
O=C(NNc1nc(-c2ccccc2)cs1)C(F)(F)F,83% (active),97% (active),86.8% (active),74% (active),98% (active),89.7% (active),91% (active),99% (active),87.5% (active),50%,91% (active),87% (active),97% (active),99% (active),85.7% (active),93% (active),94% (active),91.2% (active)
C#CC(CC(C)C)(CC(C)C)OC(=O)Nc1ccccc1,5%,95% (active),97.9% (active),1%,97% (active),97.3% (active),4%,98% (active),98.1% (active),3%,96% (active),97.7% (active),3%,94% (active),97.5% (active),-6%,95% (active),97.3% (active)
Cc1cccc(NC(=O)Oc2ccc(Cl)c3cccnc23)c1,75% (active),99% (active),88.5% (active),57%,99% (active),88.7% (active),97% (active),99% (active),91.8% (active),95% (active),99% (active),89.9% (active),82% (active),67%,85.5% (active),72% (active),99% (active),88.8% (active)
O=C1C2C3C=CC(C3)C2C(=NS(=O)(=O)c2ccccc2)C2C3C=CC(C3)C12 (stereo not given),-33%,9%,84.7% (active),-2%,0%,89.8% (active),3%,14%,91.4% (active),-1%,-3%,22.1%,-2%,4%,53%,28%,12%,72.5% (active)
N#CC(C#N)=C1C(Br)=CCc2ccccc21,100% (active),99% (active),99.2% (active),100% (active),100% (active),99.3% (active),100% (active),99% (active),99.2% (active),100% (active),99% (active),97.5% (active),100% (active),99% (active),99.2% (active),100% (active),99% (active),99.2% (active)
CC1CN(CC2CCCCCCCCCCC2=O)CC(C)O1 (stereo not given),59%,74% (active),73.5% (active),25%,45%,65.5%,52%,53%,83.8% (active),62%,59%,60.4%,67%,79% (active),75.8% (active),74% (active),86% (active),69.9%
Cc1cc(C(O)(C(F)(F)F)C(F)(F)F)cc(C(O)(C(F)(F)F)C(F)(F)F)c1,-1%,99% (active),97.2% (active),12%,99% (active),98.3% (active),-6%,99% (active),52.8%,-4%,99% (active),95.7% (active),6%,98% (active),96% (active),1%,99% (active),97.8% (active)
CN(C)C(=O)N(C)/N=C/c1ccc([N+](=O)[O-])o1,10%,56%,80.3% (active),1%,21%,53.5%,8%,68%,90.8% (active),4%,30%,42.2%,5%,42%,40%,21%,68%,89.5% (active)
CC(C)c1c(P(=O)(c2ccccc2)c2ccccc2)n(C)c2ccccc12,36%,99% (active),83.4% (active),-34%,98% (active),89.5% (active),-30%,89% (active),77.8% (active),-4%,98% (active),85.5% (active),-25%,99% (active),84.7% (active),-27%,96% (active),79.6% (active)
CC(C)C(=O)[O][Bi]([c]1ccccc1)[c]1ccccc1,13%,92% (active),82% (active),7%,78% (active),87.2% (active),-32%,93% (active),87.5% (active),9%,90% (active),85.6% (active),11%,93% (active),84.5% (active),15%,88% (active),91% (active)
Cc1ccc(C2CC(c3cccc([N+](=O)[O-])c3)=Nc3ccccc3S2)cc1 (stereo not given),0%,19%,57.5%,0%,31%,15.9%,-1%,46%,57.3%,-6%,-4%,36.4%,11%,78% (active),88% (active),2%,29%,60.8%
N=C(N)c1ccc(OCCCCOc2ccc(N)cc2Cl)cc1,-36%,89% (active),54.5%,-2%,79% (active),7.85%,3%,98% (active),44.4%,-2%,38%,-16.9%,0%,97% (active),0.65%,17%,98% (active),58.6%
COc1nc(NC2OCC(O)C(O)C2O)c(Cl)c(=O)n1C (stereo not given),0%,-1%,-15.4%,-1%,-5%,-3.7%,-2%,-3%,11.4%,-1%,-3%,30.4%,-2%,-4%,10.2%,-5%,-7%,-7.85%
O=c1[nH]c2c([N+](=O)[O-])cc(Cl)cc2nc1/C=C(\O)c1ccco1,17%,74% (active),72.7% (active),-5%,44%,56.1%,1%,54%,84.2% (active),-1%,62%,59%,4%,66%,32.6%,-4%,70% (active),80% (active)
CCCCCCN(CCCCCC)CCC(=O)c1ccc2cc(Cl)c3ccccc3c2c1,29%,90% (active),78.4% (active),-28%,95% (active),82% (active),33%,95% (active),78.2% (active),3%,88% (active),31.8%,5%,94% (active),33.2%,17%,91% (active),87.8% (active)
O=C1C=CC(=O)c2cc(Sc3ccccc3)c(=O)ccc21,16%,37%,81.2% (active),29%,38%,42.2%,25%,98% (active),71.7% (active),33%,72% (active),39.4%,30%,98% (active),37%,33%,37%,87% (active)
